These results are taken from PubChem BioAssay AID540259 (Broad Institute, 2011).

Entries with a potency or affinity are not part of this list. A number with no mark means an inactive call.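 Rule for the calls: active = cell killing, meaning signal decrease, with fitted half-maximal dose at or below ten times the top valid tested dose; inconclusive = poor fit, or flat curve with 30 to 70% signal loss; inactive = the rest.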

The assay can be described thus: HeLa cell cytotoxicity, dose response, cytotoxicity control for MITF activator project, CellTiter-Glo luminescence, cherry-pick samples (AID 540259).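 Note: 0% = DMSO neutral control and -100% = mitoxantrone positive control.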 Conditions: HeLa viability, CellTiter-Glo ATP luminescence, 24 h; series mostly up to 35 µM; activity change, negative = cytotoxicity: at the top concentration.
As for `Nc1ncccc1OCc1ccc(Br)cc1`, the “activity change, negative = cytotoxicity” value was -6.3%.

Regarding `Cc1ccc(-c2csc(C(C#N)=C3CCCC3)n2)cc1`, the “activity change, negative = cytotoxicity” value was -7.26%.

In the case of `CCC(C)NC(=O)c1cc(-c2ccc(OC)cc2)on1` (configuration not stated), the “activity change, negative = cytotoxicity” value is -1.15%.

As to `CCN(CC)c1ccc(C(=O)NNC(=O)c2cccn2C)cc1`, the “activity change, negative = cytotoxicity” value was 6.62%.

For `Cc1ccn2cc(C(=O)Nc3nnc(C)s3)nc2c1`, the “activity change, negative = cytotoxicity” value is 7.28%.

On to `COc1ccc(-c2cn(CC3CCCCC3)nn2)cc1`, for which the “activity change, negative = cytotoxicity” value is 6.96%.

Take `O=C(CC1CCCC1)Nc1ccc(Br)cc1`: the “activity change, negative = cytotoxicity” value is -3.11%.

Turning to `CSc1nc2ccc(NC(=O)c3cccs3)cc2s1`, the “activity change, negative = cytotoxicity” value was -0.438%.

In the case of `CC(C)C(=O)Nc1cccc(C(=O)Nc2nnc(C(C)C)s2)c1`, the “activity change, negative = cytotoxicity” value was 10.2%.

Regarding `Cc1ccc(NC(=O)Nc2ccc3c(c2)OCO3)c(OC(F)F)c1`, the “activity change, negative = cytotoxicity” value was 3.43%.

With `CCCCNC(=O)c1cc2ccccc2s1`, the “activity change, negative = cytotoxicity” value is 2.01%.

For the molecule `O=C(c1cc(COc2ccc(F)cc2Cl)on1)N1CCCCCC1`, the “activity change, negative = cytotoxicity” value was -8.23%.

With `COc1ccc(/C=N/Nc2nccnc2Cl)c(OC)c1`, the “activity change, negative = cytotoxicity” value was 8.52%.

With `Cc1ccccc1Nc1nc(N)nc(COC(=O)c2ccccc2)n1`, the “activity change, negative = cytotoxicity” value is 11.2%.

`Cc1nn(-c2ccc(N3CCCCC3)nn2)c(C)c1CCC(=O)Nc1cccc(F)c1`: the “activity change, negative = cytotoxicity” value is 4.81%.

`CCc1ccc(C(=O)N/N=C(\C)c2cccnc2)s1`: the “activity change, negative = cytotoxicity” value was 8.45%.

Take `O=C(Cc1ccccc1F)Nc1ccc(SC(F)F)cc1`: the “activity change, negative = cytotoxicity” value is -0.022%.

As for `Cc1ccc(-c2csc(NC(=O)c3ccc(Br)cc3)c2C(=O)O)cc1`, the “activity change, negative = cytotoxicity” value is 6.5%.

In the case of `O=S(=O)(c1cccs1)N1CCCc2cccc(O)c21`, the “activity change, negative = cytotoxicity” value is -14.1%.

On to `CSc1cccc(NC(=O)c2cnn3ccccc23)c1`, for which the “activity change, negative = cytotoxicity” value is -3.79%.

Consider `Cc1ccc(/C=N/N2C(=O)c3ccccc3NC2c2ccc(C)cc2)cc1` (configuration not stated), for which the “activity change, negative = cytotoxicity” value is -11.9%.

`O=C(NCC1CC1)Nc1ccc(Cl)cc1`: the “activity change, negative = cytotoxicity” value was 8.75%.

In the case of `COc1ccc2cc(C(=O)NCCc3ccccc3)[nH]c2c1`, the “activity change, negative = cytotoxicity” value was 8.17%.

For `COC(=O)c1ccc(CSC2=NCCS2)cc1`, the “activity change, negative = cytotoxicity” value is 9.68%.

For `[O-]/[N+](=C\C=C\c1ccccc1)c1ccccc1`, the “activity change, negative = cytotoxicity” value is -0.305%.

In the case of `CCC(=O)c1ccc(OCc2ccccc2)c(OC)c1`, the “activity change, negative = cytotoxicity” value is -0.933%.

As to `Clc1ccc(-c2nc(C3CCCCC3)no2)cc1`, the “activity change, negative = cytotoxicity” value was 0.174%.

In the case of `O=C(NCc1ccccn1)Nc1ccc(Br)cc1Cl`, the “activity change, negative = cytotoxicity” value was 13.2%.

Consider `Cc1ccc(NC(=O)CCCc2ccccc2)nc1`, for which the “activity change, negative = cytotoxicity” value was 0.518%.

`O=C(NC1CCCCCC1)c1cc2c(=O)n3ccccc3nc2s1`: the “activity change, negative = cytotoxicity” value is -0.59%.

Turning to `CCCCC(=O)Nc1sc2c(c1C#N)CC(C)(C)OC2`, the “activity change, negative = cytotoxicity” value is 4.44%.

For the molecule `c1ccc(-c2noc(CCC3CCCC3)n2)cc1`, the “activity change, negative = cytotoxicity” value was -0.086%.

For `Cc1cccc(-c2nc(C#N)c(NC3CCCCC3)o2)c1`, the “activity change, negative = cytotoxicity” value was -1.93%.

`COc1ccc(/C=N/Nc2snc(SC)c2C#N)cc1OC`: the “activity change, negative = cytotoxicity” value was 7.17%.

Regarding `COc1ccc(Oc2nnc(C)c3ccccc23)cc1`, the “activity change, negative = cytotoxicity” value was 7.22%.

Consider `Cc1ccc(Nc2ncc3c(n2)CC(C)(C)CC3=O)cc1`, for which the “activity change, negative = cytotoxicity” value was 0.285%.

As for `FC(F)(F)c1ccnc(Oc2ccc(C3=NCCS3)cc2)c1`, the “activity change, negative = cytotoxicity” value was 0.775%.
